Only some compounds are listed: those with a hit (about 11% of all), similar ones and a draw of the others.
hNpr1 antagonist: blocks ANP-stimulated signaling of human Npr1 receptor | P16066 | HEK293 hNpr1 GloSensor cGMP, ANP-stimulated luminescence | Potency, µM (series often up to 46.3 µM), without a hit: at the top dose activity change, negative = inhibition, usual class: inhibitors | 1.6% of 76,000 active | AID 1347048; calls by dose curve; also: nearly all actives have a fitted effect of over 60% in size
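HEK293 cells stably expressing human Npr1 and cGMP GloSensor pGS-40F, loaded 2 h with 2% GloSensor reagent, given compound 30 min at room temperature. Luminescence read before and 20 min after 0.1 nM hNppA.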
3T3 cytotox: NIH 3T3 cell cytotoxicity; NIH 3T3 viability, CellTiter-Glo ATP luminescence, 48-72 h; Potency, µM (titrated, usually from 96.7 µM), for inactives: at the highest dose activity change, negative = cytotoxicity, usual class: inhibitors; 4.3% of 94,000 active; AID 1345082; also: nearly all actives have a fitted effect of over 55% in size
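Luminescent ATP readout (CellTiter-Glo, 10 min RT) after 48 or 72 hr compound exposure of NIH 3T3 cells seeded at 400 cells/well in 1536-well format; quantitative HTS.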
Luciferase inh: blocks purified firefly luciferase enzyme activity. P08659. purified P. pyralis luciferase, luminescence, biochemical. Potency, µM (doses to about 115 µM), most hits filed as inhibitors. 2.5% of 76,000 active; also: nearly all actives have a fitted effect of over 65% in size
Target sequence (P08659 whole entry, looked up): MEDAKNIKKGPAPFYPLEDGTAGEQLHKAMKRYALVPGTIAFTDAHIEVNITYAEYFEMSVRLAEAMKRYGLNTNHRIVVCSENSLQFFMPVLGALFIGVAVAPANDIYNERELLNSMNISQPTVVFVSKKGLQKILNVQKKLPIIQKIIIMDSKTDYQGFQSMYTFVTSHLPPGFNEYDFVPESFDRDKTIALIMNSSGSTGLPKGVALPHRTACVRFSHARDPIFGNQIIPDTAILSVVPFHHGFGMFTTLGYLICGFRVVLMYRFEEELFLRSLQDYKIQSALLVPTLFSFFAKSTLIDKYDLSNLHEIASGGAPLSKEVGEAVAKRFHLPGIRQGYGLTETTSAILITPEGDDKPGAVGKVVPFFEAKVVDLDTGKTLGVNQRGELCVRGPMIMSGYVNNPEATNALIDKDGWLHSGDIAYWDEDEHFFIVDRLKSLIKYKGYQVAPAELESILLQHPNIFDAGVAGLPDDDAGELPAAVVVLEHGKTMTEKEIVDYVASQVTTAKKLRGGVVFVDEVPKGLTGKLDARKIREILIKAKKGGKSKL
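Purified P. pyralis luciferase (10nM final) in 50mM Tris acetate pH 7.5, 10mM Mg acetate, 0.01% Tween-20, 0.05% BSA with 10uM D-luciferin and 10uM ATP. Compounds titrated qHTS. Luminescence imaged on CCD.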
HEK293 tox: HEK 293 cell cytotoxicity; HEK 293 viability, ATP luminescence (CellTiter-Glo), 48-72 h; Potency, µM (titrated, usually from 115 µM), for inactives: at the top dose activity change, negative = cytotoxicity, actives largely listed as inhibitors; 6.6% of 94,000 active; also: nearly all actives have a fitted effect of over 60% in size
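CellTiter-Glo luminescence (cellular ATP) was read after 48 or 72 hr of compound exposure at 37 degree Celsius. Cells were HEK 293 plated at 250 cells/well.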
* = called active by the depositor; i = inactive; ? = inconclusive; . = no result shown; ! = not active in a repeat; [ ] = remark or other dose. Unless noted, calls follow the shape of the dose curve; as a rule, active = well fitted curve in the direction sought with a large enough effect; inconclusive = small, poorly fitted or top-dose-only effect, or another doubt; inactive = no such curve, though single readings can be large; an effect the other way counts as inactive or inconclusive. % is scaled to controls: 0 for no effect and ±100 for the full control effect; potency is read from the fitted curve at half-maximal effect.

SMILES	hNpr1 antagonist	3T3 cytotox	Luciferase inh	HEK293 tox
CCCNC(=O)c1cccc2c1CCN2C(=O)Nc1ccc(OC)cc1	5µM*	?	0.35µM*	?
COCC1CN(C2CCC2)CC12CCN(C(=O)c1ccc(OC)cc1C)CC2 (centres undefined)	-21%	-18%	i	?
CC(=O)Nc1ccc(CN2CC(N(C)c3ccccc3C)C2)cc1	3%[70.6 µM]	?	i	?
COc1ccc(-c2cn3cc(C(=O)NCc4cccs4)nc3s2)cc1	.	i	.	-3%
CC1=C[C@@H](CO)[C@H](C(C)C)C[C@H]1Cc1nnc(C(C)(C)C)o1	0%[70.6 µM]	?	i	?
O=c1cc(N2CCOCC2)oc2c(-c3cccc(F)c3)nccc12	4%[70.6 µM]	?	i	?
COc1ccccc1CN[C@H]1Cc2ccc(cc2)Nc2cc(ccc2OC)C[C@H](C(=O)NCc2ccccc2)N(C)C1=O	3%	?	i	40µM*
CC(NC(=O)c1ccc(-c2ccc(N3CCCCCC3)nc2)cc1)c1cccnc1 (centres undefined)	?	25µM*	?	?
c1ccc(CCCCn2ccnc2-c2cc3n(n2)CCCNC3)cc1	0%	?	i	-29%
COc1ccc(-c2cc(N3CCCN(C(=O)Cc4ccc(Cl)cc4)CC3)n[nH]2)cc1	-26%	?	i	45µM*
COc1ccc(C2(C(=O)NCC(=O)N3CCCCCCNC(=O)CC3c3ccccc3)CC2)cc1 (centres undefined)	3%	-8%	i	-32%
COc1ccc(F)cc1-c1ccc(CN2CCC(NC(=O)c3ccc(C)cc3)C2)cc1 (centres undefined)	.	40µM*	.	28µM*
O=C(NC1CCN(Cc2cccc(-c3cccs3)c2)CC1)c1ccccc1	.	-31%	.	35µM*!
Cc1nc2ccc(C(=O)Nc3ccc4c(c3)C(=O)N3CCC[C@H]3C(=O)N4)cc2s1	-3%	-13%	i	2%
Cc1ccccc1-c1onc(C)c1C(=O)NCc1ccc(F)cc1F	-2%	-29%	i	?
Cc1cccc(OCC(=O)N2CCCC(n3cc(-c4nc(C5CC5)no4)nn3)C2)c1 (centres undefined)	2%	0%	i	-26%
O=c1c2nc(-c3cccc(O)c3)ccc2ncn1Cc1ccccn1	-2%[70.6 µM]	20µM*	i	-19%[172 µM]
CN(CC[C@@H]1CC[C@H](O)[C@@H](C(=O)N(C)Cc2ccccc2)O1)Cc1ccccc1	-3%[70.6 µM]	-16%[174 µM]	i	?
CCOC(=O)c1ccc(NC(=O)N2CCC3(CC2)SCC(=O)N3Cc2ccco2)cc1	-12%	?	i	?
O=C(Nc1ccc(F)cc1)N1Cc2[nH]cnc2C[C@H]1c1nc(-c2ccc(F)cc2)no1	-15%[70.6 µM]	?	?	?
C#CCNC(=O)c1cc(-c2ccc(C(F)(F)F)cc2)nc2c1cnn2C	.	?	.	25µM*
Cc1cc(C)cc(-c2ccc(CN3CCCC3C(=O)NC3CC3)cc2)c1 (centres undefined)	.	?	.	50µM*
CN(C)c1cccc(C(=O)N2CCCN(c3cc(-c4ccc(F)cc4)[nH]n3)CC2)c1	-21%	3%	22µM*	?
CCn1nc(C)c(-c2cc(C(=O)N3CCC(CCOc4ccccc4)C3)no2)c1C (centres undefined)	?	?	i	25µM*
O=C1CN([S+](=O)([O-])c2ccc(F)cc2)CC(O)CN1Cc1cccc(F)c1 (centres undefined)	.	?	.	-30%
SMILES	hNpr1 antagonist	3T3 cytotox	Luciferase inh	HEK293 tox
COc1ccccc1CNC(=O)C1CCCN(c2nccc(Nc3ccccc3OC)n2)C1 (centres undefined)	.	35µM*	.	?
COCC(=O)NC[C@@H]1C=C(C)[C@H](Cc2nc3ccccc3n2C)C[C@H]1C(C)C	?	50µM*	i	56µM*
Fc1ccc(CN2CCOC[C@H]2c2ncc(-c3ccc(Cl)s3)[nH]2)cc1	?	?	i	79µM*
O=C(C[C@@H]1CCNC[C@@H]1Cc1cc(CSc2ccccc2)on1)Nc1ccccc1	-15%[70.6 µM]	71µM*	i	45µM*
Cc1ccc(Cc2ccccc2C(=O)N2CCOC(C(F)(F)F)C2)cc1 (centres undefined)	-11%	-28%	i	?
COc1ccc(OC)c(CN2CCNc3cc(-c4ccccc4)ncc3C2)c1	-6%[70.6 µM]	?	40µM*	112µM*
O=C1CC2(CCN(Cc3ccccc3)CC2)Oc2ccccc21	-18%[70.6 µM]	?	?	?
O=C(COc1ccccc1)N[C@H]1CO[C@H]2[C@@H]1OC[C@@H]2Nc1nccc(-c2cccs2)n1	?	35µM*	i	?
Cc1nc(CN2C(=O)OC3(CCN(CCc4ccccc4)CC3)C2(C)c2ccccc2)cs1 (centres undefined)	-10%	-22%	i	?
CN1CCc2c([nH]c3ccccc23)C12CCN(C(=O)c1ccnn1C)CC2	0%	-13%	i	2%
NC(=O)C(=O)N1CCN2C(=O)c3cc(-c4ccc(Cl)cc4)ccc3NC(=O)[C@@H]2C1	-1%[70.6 µM]	?	i	?
Cc1ccc(-n2nc(C)c([C@@H]3C=C[C@@H](NS(=O)(=O)c4cccs4)C3)c2C)cc1Cl	?	35µM*	?	45µM*
CCCCNC(=O)CC(c1cccc([N+](=O)[O-])c1)c1c[nH]c2ccccc12 (centres undefined)	-18%	?	i	?
O=C1NC2(CN(Cc3ccccc3C(F)(F)F)C2)Oc2ccccc21	-1%	?	i	40µM*
Clc1ccc(-c2cnc([C@@H]3COCCN3CC3CC3)[nH]2)s1	-5%[70.6 µM]	?	i	89µM*
CN(C)c1ccc(CN2CCCC3(C2)C(=NC2CCCC2)NC(=O)N3c2cccnc2)cc1 (centres undefined)	.	?	.	-21%
COc1ccc(F)c(CN2CCCC3(CCN(C(=O)C4CCCC4)C3)C2)c1 (centres undefined)	-11%	?	i	?
C#CCNC(=O)c1nc(-c2ccccc2)c2ccccn12	1%[70.6 µM]	?	i	?
CCNC(=O)N1CCC(c2noc(-c3ccccc3)n2)C1 (centres undefined)	7%	-10%	i	-2%
CN1CCN(C(=O)c2ccc(-c3ccc(N4CCCCC4)nc3)cc2)CC1	-2%	?	22µM*	?
O=C(NCc1ccccc1)c1ccccc1OC1CN(Cc2cccc(F)c2)C1	-16%	?	i	28µM*
Cc1nnc2ccc(N3CCCN(C(=O)c4ccccc4Cl)CC3)nn12	.	i	.	i
COCCNC(=O)C1(C)CCc2cnc(Nc3ccccc3)nc21 (centres undefined)	5%[70.6 µM]	79µM*	i	?

Screening results (PubChem BioAssay)
